An excerpt weighted towards active compounds, which were near 5.7% of everything screened.
HepG2 tox – kills HepG2 cells in TGF-b inhibitor counter-screen | AID 588856 | actives 0.76% (n = 410,000) | Potency, µM (top dose mostly 46.1 µM), usual class: cytotoxic | HepG2 CAGA-GFP viability, ATP luminescence, 18 h
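HepG2 CAGA-GFP cells (1000/well, DMEM with 1% FBS) received compound, then TGF-beta at 500 pg/mL final, and were incubated 18 hours at 37 degrees C. Viability was read by CellTiter-Glo luminescence. Media-only wells were set as complete cell-killing and DMSO as no toxicity.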
ATXN2 expr inh – reduces ATXN2 reporter expression in HEK-293 cells; Potency, µM (series often up to 57 µM), most hits filed as inhibitors; AID 1745845; actives 0.72% (n = 360,000); HEK-293 ATXN2-luciferase reporter, luminescence, 24 h; also: nearly all actives have a fitted effect of over 55% in size
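ATXN2-luciferase reporter cells (luciferase flanked by upstream and downstream ATXN2 gene portions) were treated 24 h at 37 °C with compounds at up to 57 uM. SteadyGlo luminescence gave expression; GF-AFC fluorescence gave viability.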
TGFb SMAD3 inh – blocks TGF-b signaling. actives 1.2% (n = 410,000). AID 588855. HepG2 CAGA-GFP TGF-b/SMAD3 reporter, GFP fluorescence, 18 h; TGF-beta stimulated, 500 pg/mL final. Potency, µM (highest dose often 46.1 µM), actives largely listed as inhibitors; also: nearly all actives have a fitted effect of over 65% in size
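Per well, imaged GFP fluorescence of HEPG2 CAGA-GFP cells gives the signal; cells get compound, then TGF-beta (500 pg/mL final), 18 h at 37 degrees C; %Activity versus -TGF-beta and +DMSO controls.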
IL1B secr inh – inflammasome signaling inhibition, IL-1 beta readout; THP-1 LPS/ATP IL-1B secretion, AlphaLISA, 16 h; stronger effect = lower value; activity change, % at 57.5 µM; actives 4.7% (n = 360,000); AID 743279; in the data active = activity change below about -50%; inconclusive = mostly about -30% to -49%
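THP-1 cells pretreated 1 hr with compounds (up to 57.5 uM final), then stimulated with LPS (250 ng/mL final) plus ATP (1.25 mM final); secreted IL-1B measured by AlphaLISA after 16 hr, decreased signal indicating inhibition.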
S2 tox – reduces viability in counter-screen for ATXN expression inhibitors; AID 651635; Potency, µM (series often up to 56.7 µM), actives largely listed as cytotoxic; S2 cells (HEK-293 line with an ATXN2-luciferase reporter) viability, CellTiter-Fluor protease fluorescence, 24 h; actives 0.49% (n = 400,000); also: nearly all actives have a fitted effect of over 40% in size
Each line names hits and unclear results; the compound was inactive in the other large screens. Unless noted, calls follow the shape of the dose curve; as a rule, active = well fitted curve in the direction sought with a large enough effect; inconclusive = small, poorly fitted or top-dose-only effect, or another doubt; inactive = no such curve, though single readings can be large; an effect the other way counts as inactive or inconclusive.

Nc1ncnc2c1c(-c1cnc3[nH]ccc3c1)nn2C1CCCC1	ATXN2 expr inh 19µM (no result: HepG2 tox, TGFb SMAD3 inh, IL1B secr inh, S2 tox)
CC(=O)Nc1cccc(Oc2ncnc3scc(-c4ccc(C(C)C)cc4)c23)c1	TGFb SMAD3 inh inconclusive, IL1B secr inh -52
Cc1nn(-c2ccc(N3CCCCC3)nn2)c(C)c1CCC(=O)Nc1cc(F)ccc1F	IL1B secr inh -80.7
NS(=O)(=O)c1ccc(O)c(NC(=O)c2ccc([N+](=O)[O-])o2)c1	IL1B secr inh -61
O=C(O)c1ccc(NC2=C(N3CCOCC3)C(=O)c3ccccc3C2=O)cc1	none
CCC(C)C(NC(=O)C1CCC(C)CC1)C(=O)NCCCN1CCCCC1CC (centres undefined)	IL1B secr inh -63 (no result: ATXN2 expr inh)
Cc1c(C(=O)N(C)Cc2cscn2)sc2ncnc(NC[C@H]3CCc4ccccc4O3)c12	none (no result: HepG2 tox, ATXN2 expr inh, TGFb SMAD3 inh, IL1B secr inh)
CC1CCc2nc(NC(=O)Cc3ccc(Cl)cc3)sc2C1 (centres undefined)	TGFb SMAD3 inh 15.8µM (no result: IL1B secr inh)
O=C(Nc1nc2ccccc2s1)c1ccc(OCC2CCCO2)cc1 (centres undefined)	IL1B secr inh -62.0, S2 tox inconclusive
Cc1cc(C)cc(OCC(=O)OC/C(O)=C(\C#N)c2nc3ccccc3[nH]2)c1	ATXN2 expr inh inconclusive, IL1B secr inh -98, S2 tox inconclusive
COc1ccc2[nH]cc(C(=O)CCl)c2c1	ATXN2 expr inh inconclusive, TGFb SMAD3 inh inconclusive, IL1B secr inh -96, S2 tox 16µM
Cc1cc(O)c(C(c2cccc(F)c2)N2CCN(c3ccccc3)CC2)c(=O)n1Cc1ccco1 (centres undefined)	none (no result: ATXN2 expr inh, IL1B secr inh, S2 tox)
CCc1ccc(/C=C/c2c([N+](=O)[O-])c(=O)n(C)c(=O)n2C)cc1	IL1B secr inh -98
O=[N+]([O-])c1ccc(-n2nnnc2-c2ccccc2)c([N+](=O)[O-])c1	HepG2 tox 16µM, ATXN2 expr inh inconclusive, TGFb SMAD3 inh 10µM, IL1B secr inh -64, S2 tox inconclusive
C=CCNc1nc(-c2sc(NC(=O)CC)nc2C)cs1	IL1B secr inh inconclusive
CC(C)[C@H](NC(=O)c1cccc(S(=O)(=O)N2CCOCC2)c1)C(=O)Nc1nc2ccccc2s1	IL1B secr inh -54, S2 tox inconclusive
CCc1ccc2oc(-c3ccc(C)c(NC(=O)COc4ccccc4Cl)c3)nc2c1	none (no result: ATXN2 expr inh, IL1B secr inh, S2 tox)
COc1ccc(Cl)cc1NC(=O)Cn1cc(S(=O)(=O)Cc2cccc(Cl)c2)c2ccccc21	TGFb SMAD3 inh inconclusive (no result: ATXN2 expr inh, IL1B secr inh, S2 tox)
COc1ccc(C2CC(c3ccccc3)Oc3cc(C)c(Cl)c(C)c32)cc1 (centres undefined)	none (no result: ATXN2 expr inh, IL1B secr inh, S2 tox)
CCn1c(-c2ccccc2F)nc2cc(NC(C)=O)cc(C(=O)N3CCCC3c3nccs3)c21 (centres undefined)	none (no result: HepG2 tox, ATXN2 expr inh, TGFb SMAD3 inh, IL1B secr inh)
Cc1ccccc1NC(=O)Cn1c(=O)n(CCC(=O)N2CCc3ccccc3C2)c(=O)c2ccccc21	none (no result: IL1B secr inh)
O=C(Nc1ccccc1)c1nc[nH]c1C(=O)NCCN(CCNC(=O)c1[nH]cnc1C(=O)Nc1ccccc1)CCNC(=O)c1[nH]cnc1C(=O)Nc1ccccc1	TGFb SMAD3 inh 20µM
CN(C)CCNC(=O)c1cc2cc(Br)ccc2oc1=O	none
Cc1noc(C)c1CSCC(=O)Nc1nc(-c2ccc(F)c(F)c2)cs1	ATXN2 expr inh 22µM, TGFb SMAD3 inh inconclusive, IL1B secr inh -81, S2 tox inconclusive
O=C(COC(=O)c1c[nH]c2ccccc12)Nc1cccc(F)c1	IL1B secr inh -69
CCc1cc2c(=O)c(-c3cnn(-c4ccccc4)c3)c(C)oc2cc1OCC(=O)Nc1cccc(C)c1	ATXN2 expr inh inconclusive, S2 tox 1.78µM
Cc1ccc(CCNC(=O)CCn2nc(-c3ccc(Cl)cc3)ccc2=O)cc1	none (no result: IL1B secr inh)
COc1ccc(/C=C/c2c([N+](=O)[O-])c(=O)n(C)c(=O)n2C)cc1	none
CCOC(=O)C1(Cc2cccc(Cl)c2)CCCN(C(=O)c2ccoc2C)C1 (centres undefined)	IL1B secr inh -101.1
CCOc1cc(-c2cc(-c3ccc(C)cc3)nc(N)c2C#N)ccc1O	ATXN2 expr inh inconclusive, TGFb SMAD3 inh inconclusive, S2 tox inconclusive
Cn1c(/C=C/N(Cc2ccccc2)c2ccccc2)c([N+](=O)[O-])c(=O)n(C)c1=O	S2 tox inconclusive (no result: ATXN2 expr inh)
CN(Cc1cnc2nc(N)nc(N)c2n1)c1ccc(C(=O)N[C@H](CCC(=O)O)C(=O)O)cc1	none (no result: HepG2 tox, ATXN2 expr inh, TGFb SMAD3 inh, IL1B secr inh)
CN(C)CCNC(=O)c1ccc2c(=O)n(Cc3ccc(Cl)cc3)c(=S)[nH]c2c1	TGFb SMAD3 inh inconclusive, IL1B secr inh -63
CCCC(=O)OC/C(O)=C(\C#N)c1nc2ccccc2[nH]1	ATXN2 expr inh inconclusive, IL1B secr inh -105, S2 tox inconclusive
CC1=Nc2ccccc2/C1=C(/C)c1c(C)[nH]c2ccccc12	none (no result: ATXN2 expr inh, IL1B secr inh, S2 tox)
C[C@@H]1CN([C@H](C)CO)S(=O)(=O)c2ccc(C#Cc3ccccc3F)cc2O[C@H]1CN(C)C(=O)c1ccc2c(c1)OCO2	ATXN2 expr inh inconclusive, TGFb SMAD3 inh inconclusive, IL1B secr inh -74, S2 tox 13µM

Screening results as filed in PubChem.
